The list is not random: actives were taken first. Their share in the collection is about 3.3%.
PI5P4K alpha inh – inhibitors of human PI5P4K alpha | P48426 | PI5P4Kalpha enzyme, ADP-Glo luminescence, 60 min; active compounds read low | max response, % | 330,000 compounds, 1.2% hits | AID 652105; active means max response of -50% or lower; inconclusive means between -30% and -50%; inactive means -30% or higher; further: value at the top dose of about 77 µM
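Reactions run in 0.038 M HEPES pH 7.4, 0.28 mM EGTA, 0.1% CHAPS and 5% DMSO, with PI5P4Kalpha, substrate, compound and 5 microM ATP final, one hour at room temperature. Readout is ADP-Glo luminescence.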
USP1 inh – blocks the human USP1/UAF1 deubiquitinase complex; O94782; Potency, µM (top dose mostly 57.1 µM), actives largely listed as inhibitors; recombinant USP1/UAF1, Ub-Rhodamine cleavage fluorescence; 390,000 compounds, 0.23% hits; further: nearly all actives have a fitted effect of over 60% in size
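Step one: compound is pinned into 1nM USP1/UAF1 in HEPES pH 7.8 buffer with TCEP. Step two: 15 min room-temperature incubation. Step three: Ub-Rho (150nM final) starts cleavage, tracked by fluorescence over six one-minute reads.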
PLK1 PBD block – inhibitors of human PLK1 polo-box domain binding; Plk1 PBD binding of FITC phosphopeptide, fluorescence polarization; Potency, µM, hits mostly inhibitors; 360,000 compounds, 2.8% hits; further: series mostly up to about 57 µM; nearly all actives have a fitted effect of over 65% in size
WRN helicase inh – WRN helicase (human) inhibition. Q14191. WRN helicase unwinding, fluorescent forked duplex, kinetic. Potency, µM (top dose mostly 114 µM), hits mostly inhibitors. AID 651768. 360,000 compounds, 0.46% hits; further: nearly all actives have a fitted effect of over 55% in size
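Kinetic red-fluorescence monitoring (525/598 nm) tracks WRN helicase activity after 100 nM fluorophore-quencher forked duplex and 2 mM ATP are added to 20 nM enzyme pretreated 15 min at room temperature with compound.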
USP2a inh – inhibitors of human ubiquitin-specific protease USP2a; 330,000 compounds, 0.01% hits; O75604; AID 463254; Potency, µM (titrated, usually from 38.3 µM), hits mostly inhibitors; USP2 core, Ub-CHOP2 coupled fluorogenic reporter, 485/531
Target sequence (O75604 whole entry, looked up): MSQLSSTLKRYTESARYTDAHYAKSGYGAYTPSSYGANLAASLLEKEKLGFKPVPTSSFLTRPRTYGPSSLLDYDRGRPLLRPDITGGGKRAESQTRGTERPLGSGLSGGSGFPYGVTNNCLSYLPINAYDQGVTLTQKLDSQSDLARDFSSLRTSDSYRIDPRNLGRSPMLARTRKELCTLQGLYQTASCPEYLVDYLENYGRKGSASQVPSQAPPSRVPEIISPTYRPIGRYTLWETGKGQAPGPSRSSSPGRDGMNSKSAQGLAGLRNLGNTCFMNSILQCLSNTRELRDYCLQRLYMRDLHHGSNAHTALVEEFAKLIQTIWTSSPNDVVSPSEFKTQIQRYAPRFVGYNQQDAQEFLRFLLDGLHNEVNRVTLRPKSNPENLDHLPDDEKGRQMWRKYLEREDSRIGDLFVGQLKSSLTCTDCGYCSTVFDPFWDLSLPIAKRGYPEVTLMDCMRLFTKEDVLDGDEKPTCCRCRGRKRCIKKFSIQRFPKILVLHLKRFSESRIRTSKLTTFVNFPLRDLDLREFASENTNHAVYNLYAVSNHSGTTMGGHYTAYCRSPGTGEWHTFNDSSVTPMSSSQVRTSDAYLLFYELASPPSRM
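Deubiquitinase activity read as fluorescence (485/531 nm) after Ub-CHOP2 cleavage activates the enterokinase reporter on its substrate; USP2 core 10nM, Ub-CHOP2 and substrate 25nM each, 30min compound preincubation then 60min RT; data normalized to NEM, curves fitted.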
A number is an active result; 0 = inactive; ? = inconclusive; - = no result given; ! = a repeat was not active; [ ] = another dose, or the depositor's remark. Unless noted, the call rests on the fitted dose curve; in most records, active means well fitted curve in the direction sought with a large enough effect; inconclusive means small, poorly fitted or top-dose-only effect, or another doubt; inactive means no such curve, though single readings can be large; an effect the other way counts as inactive or inconclusive.

SMILES	PI5P4K alpha inh	USP1 inh	PLK1 PBD block	WRN helicase inh	USP2a inh
CCC(Nc1ccc(-c2nc(-c3ccco3)no2)cc1[N+](=O)[O-])c1ccccc1 (stereo not given)	-	0	-	-	-
Cc1ccc(S(=O)(=O)N2[C@@H](c3ccc(Br)cc3)C(C(=O)O)=CC[C@H]2c2cccc(Cl)c2)cc1	0	0	?	0	0
CCOC(=O)c1ccc(CNCc2ccc(Br)cc2)cc1	0	0	0	0	0
COc1cc(/C=C(\C#N)C(=O)N2CCOCC2)cc(Br)c1O	-61.5	0	21.2µM	0	0
Cc1ccc(-c2nc3ccccc3c(=O)n2NC(=S)N(C)C)cc1	0	0	27µM	0	0
Cc1ccc(-c2noc(CNC(=O)c3ccc(Br)o3)n2)cc1	-	0	-	-	-
CC(=O)Nc1ccc(Nc2nc(-c3sc(NC(C)=O)nc3C)cs2)cc1	0	0	23.8µM	0	0
O=C1NC(=Nc2ccccc2)S/C1=C/c1cccnc1	0	0	0	0	0
CCOC(=O)c1cnc2c(Cl)cc(Cl)cc2c1Nc1ccccc1OC	-	0	-	-	-
CCOC(=O)C1CCCN(Cc2nc(N)nc(Nc3ccc(OC)cc3)n2)C1 (stereo not given)	0	0	27µM	0	0
CC(=O)Nc1cccc(NC(=O)c2c(-c3ccccc3)c(-c3ccccc3)nn(C)c2=O)c1	-	0	-	-	-
CCCNS(=O)(=O)c1ccc(CCC(=O)N2CCN(CC)CC2)cc1	-	0	0	0	0
O=C(c1ccc(N2CCOCC2)cc1)N1CCCC(Nc2ccccc2)C1 (stereo not given)	0	0	9.5µM	0	0
COc1ccccc1NC(=O)c1oc2ccccc2c1NC(=O)c1cccc(OC)c1OC	-	0	-	-	-
CCOC(=O)c1c(C)c(-c2ccccc2)n(CC(=O)Nc2ccc(OCC)cc2)c1C	-	0	-	-	-
N=C1/C(=C\c2coc3ccccc3c2=O)C(=O)N=C2SC(c3ccncc3)=NN12	-74	28µM	0	22µM	0
CCCNS(=O)(=O)c1ccc(CCC(=O)N2CCCCC2)cc1	?	0	24µM	0	0
CSc1ccccc1-c1nnc(-c2ccccc2)o1	0	0	0	0	0
O=C(c1ccccc1)c1ccc(O)cc1O	0	28µM	12µM	0	?
COc1ccc(/C=C2/SC(=S)NC2=O)cc1OCc1ccccc1	-75	0	?	0	0
COC(=O)c1ccccc1-c1ccc(/C=N/NC(=O)c2cc3ccccc3o2)o1	0	0	0	0	0
CC(=O)Nc1nonc1NC(C)=O	0	0	0	0	0
COc1cc(C(=S)N2CCOCC2)ccc1OC(=O)c1ccccc1C	0	0	0	0	0
CCCOc1ccc(C2C(=O)N(C3CCCCC3)CC(=O)N2CCc2ccccc2)cc1OC (stereo not given)	-	0	-	-	-
CC(=O)N1CCn2c3c(c4cc(C)ccc42)CCCC31 (stereo not given)	0	0	0	0	0
SMILES	PI5P4K alpha inh	USP1 inh	PLK1 PBD block	WRN helicase inh	USP2a inh
Cc1ccccc1S(=O)(=O)Cc1ccc(C(=O)NC2CCC(C)CC2)o1 (stereo not given)	0	0	26.7µM	0	0
CCn1c(SCC(=O)NC(=O)NC(C)(C)C)nc2ccccc21	0	0	9.5µM	0	0
Cc1sc2nc(SCc3ccc(C(=O)O)cc3)n(Cc3ccco3)c(=O)c2c1C	0	0	26.7µM	0	0
CCCOc1ccccc1/C=C1/C(=O)ON=C1C	0	0	3µM	0	0
COc1ccc(NC(=O)C2CCCN2S(=O)(=O)c2ccc3c(c2)CCCC(=O)N3)cc1Cl (stereo not given)	-	0	-	-	-
O=C(Cc1nc2ccccc2[nH]1)N/N=C/c1ccccc1	0	0	26.7µM	0	0
Nc1nnnn1/N=C/c1cc(Cl)ccc1O	0	0	?	0	0
COc1ccc(-n2cnc3cc(C(=O)NCCC4=CCCCC4)ccc32)cc1	-	0	-	-	-
Cc1cccc(-n2cnc(C(=O)NC3CCCCCC3)c2)n1	0	0	23.8µM	0	0
COc1ccccc1NS(=O)(=O)c1cc(NC(C)=O)ccc1N1CCCCC1	0	0	9.47µM	0	0
O=[N+]([O-])CC(=Nc1ccc(Cl)cc1)N/N=C\c1oc(O)c2ccccc12	?	?	16.8µM	0[11.6 µM]	0
COc1ccc(C(C)=O)cc1Cn1cnc2c(cnn2C)c1=O	-	0	18.9µM	0	0
CN1CCc2c1nc1ccccc1c2N=C1CCCN1Cc1ccccc1	0	0	21.2µM	0	0
Cc1nn2cc(-c3ncc(C(F)(F)F)cc3Cl)cnc2c1Br	0	0	23.8µM	0	0
COc1cc(C(=S)N2CCOCC2)cc(OC)c1OC(=O)Cc1ccc(F)cc1	0	0	7.5µM	0	0
COc1cc(NC(=O)Cn2c(-c3ccccc3)cc(C(C)=O)c2C)cc(OC)c1	-	0	-	-	-
N#Cc1c(Nc2ccccc2C(F)(F)F)s[nH]c1=O	?	0	27µM	0	0
O=[N+]([O-])c1ccc(Oc2cccc(C(F)(F)F)c2)nc1	0	0	27µM	0	0
CCOC(=O)CC(NC(=O)c1cc2cc(OC)ccc2oc1=O)c1ccc(OC)cc1 (stereo not given)	-	0	-	-	-
Cc1ccc(OCCCC(=O)N2CCOCC2)cc1	?	0	12µM	0	0
O=C(NCCO)c1ccc2c(c1)S(=O)(=O)c1ccccc1C2=O	0	0	0	0	0
COc1cc(NC(=O)c2cccc(Cl)c2Cl)ccc1NC(=O)c1cc2ccccc2o1	-	0	-	-	-
COc1ccc(-c2cc(C(=O)Nc3ccn(Cc4ccc(C)cc4)n3)no2)cc1OC	-	0	-	-	-
COc1ccc(/C=C2\CCC(C3CCCC3)C2=O)cc1 (stereo not given)	0	0	0	0	0
O=C(CN1C(=O)S/C(=C\c2ccccn2)C1=O)Nc1ccccc1	0	0	0	0	0
SMILES	PI5P4K alpha inh	USP1 inh	PLK1 PBD block	WRN helicase inh	USP2a inh
COc1cccc(/C=C2\SC(=S)N(C(C)C(=O)NC3C=CS(=O)(=O)C3)C2=O)c1 (stereo not given)	0	0	27µM	0	0
Cc1ccc(S(=O)(=O)N2[C@@H](c3ccc(Br)cc3)C(C(=O)O)=CC[C@H]2c2ccc(Cl)c(Cl)c2)cc1	0	?	23.8µM	0	0
COc1ccc(Nc2c3c(nc4nncn24)CCC3)cc1Cl	-	0	-	-	-
CC(=O)Oc1ccc(N2C(=O)C3C(C2=O)C(C(=O)c2ccc(Cl)cc2)N2CCCC32)cc1 (stereo not given)	?	22µM	24µM	0	0
COc1cccc(CNC(=O)CN2C(=O)CCn3nc(-c4cn(C)c5ccccc45)cc32)c1OC	-	0	-	-	-
COc1cccc(/C=C2/C(=O)NN(c3ccc(C)c(C)c3)C2=O)c1	0	0	6µM	0	0
Cc1ccccc1Nc1c(-c2ccc(N3CCOCC3)cc2)nc2ccc(Cl)cn12	-	0	-	-	-
CCOc1ccc(S(=O)(=O)N(C(=O)c2ccncc2)c2ccc3oc(C)c(C(=O)OC)c3c2)cc1	-	0	-	-	-
Cc1ccc(CN2C(=O)c3oc4ccc(C)cc4c(=O)c3C2c2ccc(O)cc2)cc1 (stereo not given)	-	0	-	-	-
Cc1cc(C)cc(NC(=O)C(NCCN2CCOCC2)c2ccccc2)c1 (stereo not given)	0	0	23.8µM	?	0
